According to the supplement of paper PMC13380429:

System: Vero E6 infected with SARS-CoV-2
Test: inhibition of SARS-CoV-2 cytopathic effect; higher = more antiviral protection, active = above 15
Settings: 48 h

Measured: inhibition of SARS-CoV-2 cytopathic effect

COc1cc2c(cc1OCCCN1CCCC1)N=C(N)C21CCC1
inactive: 1 nM -1.51% | 8.33 nM 0.76% | 100 nM 0.57% | 833.33 nM 1.84% | 10000 nM 1.55%

N=C(N)NCCC[C@H](NC(=O)[C@@H]1CCCN1C(=O)[C@@H]1CSSC[C@H](N)C(=O)N[C@@H](Cc2ccc(O)cc2)C(=O)N[C@@H](Cc2ccccc2)C(=O)N[C@@H](CCC(N)=O)C(=O)N[C@@H](CC(N)=O)C(=O)N1)C(=O)NCC(N)=O [vasopressin]
inactive: 1 nM 3.02% | 8.33 nM -0.42% | 100 nM 1.64% | 833.33 nM 0.05% | 10000 nM -0.05%

O[C@@H]1[C@H](O)[C@@H](CCl)O[C@H]1n1cnc2c(NC3CC4CCC3C4)ncnc21 (mixture of isomers) [5'-chloro-5'-deoxy-ENBA-(+/-)]
inactive: 1 nM -4.47% | 8.33 nM -2.02% | 100 nM 0.3% | 833.33 nM 3.77% | 10000 nM -3.73%

Nc1ncn([C@H]2C[C@H](O)[C@@H](CO)O2)c(=O)n1 [decitabine]
inactive: 1 nM 3.33% | 8.33 nM 3.36% | 100 nM 4.5% | 833.33 nM -1.04% | 10000 nM -3.03%

N#Cc1cn([C@@H]2O[C@H](CO)[C@@H](O)[C@H]2O)c2ncnc(N)c12 [toyocamycin]
inactive: 1 nM 0.31% | 8.33 nM 2.87% | 100 nM 4.68% | 833.33 nM -0.02% | 10000 nM -0.24%

O=C(O)c1cnn(-c2nc3cc(OC(F)(F)F)c(Cl)cc3[nH]2)c1
inactive: 1 nM 0.36% | 8.33 nM 1.44% | 100 nM 1.23% | 833.33 nM 1.43% | 10000 nM -0.28%

C[C@@H](c1ncncc1F)[C@](O)(Cn1cncn1)c1ccc(F)cc1F [voriconazole]
inactive: 1 nM 0.72% | 8.33 nM 2.08% | 100 nM -2.48% | 833.33 nM -0.46% | 10000 nM 1.37%

CCCCCCCCCCCCCCCC(=O)OC[C@H](COP(=O)([O-])OCC[N+](C)(C)C)OC(=O)CCCCCCCCCCCCCCC [colfosceril-palmitate]
inactive: 1 nM -7.11% | 8.33 nM -7.33% | 100 nM -5.95% | 833.33 nM -6.54% | 10000 nM -9.82%

COc1ccc2c(NC(=O)Nc3cccc(C(F)(F)F)n3)ccnc2c1
inactive: 1 nM 1.28% | 8.33 nM 1.81% | 100 nM 2.91% | 833.33 nM 10.2% | 10000 nM 11.1%

Cc1c(Cn2c(C)nc3c(C(=O)O)cc(N4CCOCC4)cc32)cccc1C(F)(F)F
inactive: 1 nM 1.56% | 8.33 nM 4.39% | 100 nM 3.91% | 833.33 nM -2.09% | 10000 nM -2.66%

CCCCCCOC(=O)CCC(=O)CN [hexaminolevulinate]
inactive: 1 nM -0.29% | 8.33 nM 0.97% | 100 nM 1.79% | 833.33 nM 1.44% | 10000 nM 5.39%

OCCN1CCN(CCCN2c3ccccc3Sc3ccc(Cl)cc32)CC1 [perphenazine]
inactive: 1 nM 1.39% | 8.33 nM 1.94% | 100 nM 0.83% | 833.33 nM -2.86% | 10000 nM 2.67%

CCOC(=O)c1ccc(N2NC(=O)/C(=C/c3ccc([N+](=O)[O-])o3)C2=O)cc1
inactive: 1 nM 1.63% | 8.33 nM -1.91% | 100 nM -0.91% | 833.33 nM -2.48% | 10000 nM -6.2%

Cc1cc(Cl)ccc1OCCCC(=O)NO [droxinostat]
inactive: 1 nM 4.45% | 8.33 nM 1.04% | 100 nM 1.23% | 833.33 nM 1.7% | 10000 nM -3.27%

Nc1nc(=O)c2sc(=O)n([C@@H]3O[C@H](CO)[C@@H](O)[C@H]3O)c2[nH]1
inactive: 1 nM 2.96% | 8.33 nM 0.81% | 100 nM -0.66% | 833.33 nM 1.35% | 10000 nM -1.43%

CCN1C[C@]2(OC(=O)c3ccccc3NC(C)=O)CC[C@H](OC)[C@@]34[C@@H]2C[C@@H]([C@@H]13)[C@@]1(O)C[C@H](OC)[C@H]2C[C@@H]4[C@]1(O)[C@H]2OC [lappaconite]
inactive: 1 nM 6.58% | 8.33 nM 2.61% | 100 nM 1.75% | 833.33 nM 0.15% | 10000 nM 0.28%

C#C[C@]1(O)CC[C@H]2[C@@H]3CCC4=CC(=O)CC[C@@H]4[C@H]3C(=C)C[C@@]21CC [etonogestrel]
inactive: 1 nM -0.26% | 8.33 nM -1.3% | 100 nM -4.31% | 833.33 nM -3.15% | 10000 nM -3.98%
